We go through 1 compound from ChEMBL document CHEMBL2218924, “A broad activity screen in support of a chemogenomic map for kinase signalling research and drug discovery” (Biochem J, 2013).

In experiment [1] the target is T1, Ephrin type-A receptor 3 (Homo sapiens) (UniProt P29320).
T1 sequence (whole entry): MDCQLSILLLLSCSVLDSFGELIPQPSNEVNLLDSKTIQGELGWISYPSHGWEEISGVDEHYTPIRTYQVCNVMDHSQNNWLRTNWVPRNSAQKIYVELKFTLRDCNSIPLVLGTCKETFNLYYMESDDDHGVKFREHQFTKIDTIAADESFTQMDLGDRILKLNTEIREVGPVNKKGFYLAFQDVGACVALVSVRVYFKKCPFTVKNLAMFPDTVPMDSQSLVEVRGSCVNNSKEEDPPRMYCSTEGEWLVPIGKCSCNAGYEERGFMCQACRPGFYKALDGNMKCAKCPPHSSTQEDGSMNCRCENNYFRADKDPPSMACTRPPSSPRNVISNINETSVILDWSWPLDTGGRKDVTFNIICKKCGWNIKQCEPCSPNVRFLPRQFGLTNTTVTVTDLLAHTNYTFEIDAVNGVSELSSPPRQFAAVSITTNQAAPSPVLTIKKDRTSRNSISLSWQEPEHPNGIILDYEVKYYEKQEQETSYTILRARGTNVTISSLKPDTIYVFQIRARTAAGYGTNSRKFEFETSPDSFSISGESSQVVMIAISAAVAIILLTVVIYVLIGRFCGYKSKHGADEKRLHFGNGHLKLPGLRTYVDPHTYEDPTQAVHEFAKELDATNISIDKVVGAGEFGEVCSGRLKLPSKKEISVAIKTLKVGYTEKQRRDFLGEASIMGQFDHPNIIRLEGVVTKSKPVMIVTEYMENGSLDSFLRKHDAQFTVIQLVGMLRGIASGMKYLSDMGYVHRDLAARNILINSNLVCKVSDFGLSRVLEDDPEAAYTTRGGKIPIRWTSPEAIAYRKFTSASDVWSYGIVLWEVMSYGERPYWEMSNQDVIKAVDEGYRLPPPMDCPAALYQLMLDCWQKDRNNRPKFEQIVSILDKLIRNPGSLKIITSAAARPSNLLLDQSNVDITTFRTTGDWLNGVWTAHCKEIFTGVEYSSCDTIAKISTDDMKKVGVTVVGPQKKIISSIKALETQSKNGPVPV
Particulars: at 10 µM.

Experiment [2] addresses Ephrin type-A receptor 4 (Homo sapiens) (UniProt P54764). Particulars: at 1 µM.
For experiment [3] the target is unchanged. The settings on record: at 10 µM.
Experiment [4] has as its target Ephrin type-A receptor 5 (Homo sapiens) (UniProt P54756). The settings on record: at 1 µM.
Experiment [5] shares this target. Particulars: at 10 µM.
For experiment [6], the target named is Ephrin type-A receptor 7 (Homo sapiens) (UniProt Q15375). Particulars: at 1 µM.
Ephrin type-A receptor 7 (Homo sapiens), sequence (Q15375 28-998 limits assumed): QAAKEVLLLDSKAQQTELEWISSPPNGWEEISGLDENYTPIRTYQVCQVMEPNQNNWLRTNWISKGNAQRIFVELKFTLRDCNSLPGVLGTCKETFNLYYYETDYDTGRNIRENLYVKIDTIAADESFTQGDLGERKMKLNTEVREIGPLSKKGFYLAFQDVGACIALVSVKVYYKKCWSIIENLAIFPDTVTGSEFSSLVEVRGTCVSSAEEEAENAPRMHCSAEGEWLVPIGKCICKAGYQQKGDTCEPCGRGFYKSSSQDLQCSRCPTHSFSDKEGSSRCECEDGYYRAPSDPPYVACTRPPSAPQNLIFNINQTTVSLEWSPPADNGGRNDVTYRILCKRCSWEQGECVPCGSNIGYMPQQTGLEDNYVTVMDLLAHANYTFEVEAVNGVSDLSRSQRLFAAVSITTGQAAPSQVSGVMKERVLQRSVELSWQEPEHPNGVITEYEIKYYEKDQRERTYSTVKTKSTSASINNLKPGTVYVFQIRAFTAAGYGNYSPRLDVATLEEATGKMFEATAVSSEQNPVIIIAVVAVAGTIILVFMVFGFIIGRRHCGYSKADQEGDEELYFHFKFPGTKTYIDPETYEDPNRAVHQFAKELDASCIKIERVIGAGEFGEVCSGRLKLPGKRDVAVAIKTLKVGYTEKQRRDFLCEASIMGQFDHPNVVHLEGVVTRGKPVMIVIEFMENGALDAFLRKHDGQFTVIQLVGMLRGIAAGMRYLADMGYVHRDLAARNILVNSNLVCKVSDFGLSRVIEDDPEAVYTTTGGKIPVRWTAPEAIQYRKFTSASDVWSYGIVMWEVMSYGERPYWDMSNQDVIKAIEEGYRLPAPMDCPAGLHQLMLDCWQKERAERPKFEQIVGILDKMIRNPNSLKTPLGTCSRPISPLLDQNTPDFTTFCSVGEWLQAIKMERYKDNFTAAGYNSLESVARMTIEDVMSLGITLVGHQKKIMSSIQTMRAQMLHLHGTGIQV
Experiment [7] has the same target. The settings on record: at 10 µM.
In experiment [8] the target is T2, Ephrin type-A receptor 8 (Homo sapiens) (UniProt P29322).
T2 sequence (whole entry): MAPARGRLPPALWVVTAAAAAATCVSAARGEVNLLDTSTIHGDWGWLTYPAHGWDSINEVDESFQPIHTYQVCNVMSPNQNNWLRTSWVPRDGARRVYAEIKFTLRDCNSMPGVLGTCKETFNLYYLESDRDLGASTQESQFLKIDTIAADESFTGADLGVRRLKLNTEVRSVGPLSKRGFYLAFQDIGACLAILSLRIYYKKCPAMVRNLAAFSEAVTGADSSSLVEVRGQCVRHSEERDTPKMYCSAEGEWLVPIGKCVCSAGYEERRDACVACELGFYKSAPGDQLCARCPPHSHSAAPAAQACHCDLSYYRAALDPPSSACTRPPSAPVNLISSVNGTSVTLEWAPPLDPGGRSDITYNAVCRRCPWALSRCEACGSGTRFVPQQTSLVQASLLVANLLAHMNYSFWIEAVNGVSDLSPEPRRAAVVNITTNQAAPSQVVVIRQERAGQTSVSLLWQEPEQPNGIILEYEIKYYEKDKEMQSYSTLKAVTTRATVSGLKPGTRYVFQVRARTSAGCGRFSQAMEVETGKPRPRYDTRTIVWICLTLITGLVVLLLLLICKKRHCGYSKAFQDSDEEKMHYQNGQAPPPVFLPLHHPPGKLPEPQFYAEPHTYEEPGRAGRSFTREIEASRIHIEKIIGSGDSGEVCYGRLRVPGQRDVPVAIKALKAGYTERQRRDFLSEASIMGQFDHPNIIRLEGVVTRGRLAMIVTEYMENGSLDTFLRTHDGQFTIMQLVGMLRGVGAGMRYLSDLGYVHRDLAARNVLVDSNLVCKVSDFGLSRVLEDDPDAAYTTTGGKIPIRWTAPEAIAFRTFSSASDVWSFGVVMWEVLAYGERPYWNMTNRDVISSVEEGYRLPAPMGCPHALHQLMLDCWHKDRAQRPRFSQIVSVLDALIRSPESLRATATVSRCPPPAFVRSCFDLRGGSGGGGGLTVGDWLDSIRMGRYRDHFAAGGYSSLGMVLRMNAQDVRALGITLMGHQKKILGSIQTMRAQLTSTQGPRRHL
The settings on record: at 1 µM.

Experiment [9] has as its target T2, Ephrin type-A receptor 8 (Homo sapiens). The settings on record: at 10 µM.
Experiment [10] concerns the target T3, Ephrin type-B receptor 1 (Homo sapiens) (UniProt P54762).
T3 sequence (whole entry): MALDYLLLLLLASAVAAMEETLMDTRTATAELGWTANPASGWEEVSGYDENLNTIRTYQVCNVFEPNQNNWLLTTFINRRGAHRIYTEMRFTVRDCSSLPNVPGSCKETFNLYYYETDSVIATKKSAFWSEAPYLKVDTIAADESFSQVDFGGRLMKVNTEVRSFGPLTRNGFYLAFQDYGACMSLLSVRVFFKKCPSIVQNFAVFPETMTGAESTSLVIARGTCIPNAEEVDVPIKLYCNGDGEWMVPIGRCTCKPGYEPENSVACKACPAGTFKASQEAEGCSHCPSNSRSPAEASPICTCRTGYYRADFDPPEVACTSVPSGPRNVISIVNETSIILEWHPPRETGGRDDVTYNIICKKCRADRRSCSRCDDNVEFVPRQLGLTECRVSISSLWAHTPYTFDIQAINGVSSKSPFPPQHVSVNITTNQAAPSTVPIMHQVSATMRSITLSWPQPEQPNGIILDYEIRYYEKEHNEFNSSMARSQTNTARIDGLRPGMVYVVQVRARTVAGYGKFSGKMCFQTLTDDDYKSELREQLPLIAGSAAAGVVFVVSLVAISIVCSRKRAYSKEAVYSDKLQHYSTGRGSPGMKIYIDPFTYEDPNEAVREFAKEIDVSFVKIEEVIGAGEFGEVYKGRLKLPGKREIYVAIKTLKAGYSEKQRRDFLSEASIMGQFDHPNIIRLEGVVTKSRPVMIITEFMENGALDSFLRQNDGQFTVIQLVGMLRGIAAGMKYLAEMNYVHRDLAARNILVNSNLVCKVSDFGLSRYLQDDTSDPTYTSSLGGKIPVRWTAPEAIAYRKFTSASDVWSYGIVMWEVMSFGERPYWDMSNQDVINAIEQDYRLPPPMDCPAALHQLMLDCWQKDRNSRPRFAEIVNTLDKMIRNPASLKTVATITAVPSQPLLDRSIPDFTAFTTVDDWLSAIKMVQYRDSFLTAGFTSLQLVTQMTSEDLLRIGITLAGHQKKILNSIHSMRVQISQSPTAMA
The settings on record: at 1 µM.

Ephrin type-A receptor 5 (Homo sapiens), sequence (P54756 whole entry): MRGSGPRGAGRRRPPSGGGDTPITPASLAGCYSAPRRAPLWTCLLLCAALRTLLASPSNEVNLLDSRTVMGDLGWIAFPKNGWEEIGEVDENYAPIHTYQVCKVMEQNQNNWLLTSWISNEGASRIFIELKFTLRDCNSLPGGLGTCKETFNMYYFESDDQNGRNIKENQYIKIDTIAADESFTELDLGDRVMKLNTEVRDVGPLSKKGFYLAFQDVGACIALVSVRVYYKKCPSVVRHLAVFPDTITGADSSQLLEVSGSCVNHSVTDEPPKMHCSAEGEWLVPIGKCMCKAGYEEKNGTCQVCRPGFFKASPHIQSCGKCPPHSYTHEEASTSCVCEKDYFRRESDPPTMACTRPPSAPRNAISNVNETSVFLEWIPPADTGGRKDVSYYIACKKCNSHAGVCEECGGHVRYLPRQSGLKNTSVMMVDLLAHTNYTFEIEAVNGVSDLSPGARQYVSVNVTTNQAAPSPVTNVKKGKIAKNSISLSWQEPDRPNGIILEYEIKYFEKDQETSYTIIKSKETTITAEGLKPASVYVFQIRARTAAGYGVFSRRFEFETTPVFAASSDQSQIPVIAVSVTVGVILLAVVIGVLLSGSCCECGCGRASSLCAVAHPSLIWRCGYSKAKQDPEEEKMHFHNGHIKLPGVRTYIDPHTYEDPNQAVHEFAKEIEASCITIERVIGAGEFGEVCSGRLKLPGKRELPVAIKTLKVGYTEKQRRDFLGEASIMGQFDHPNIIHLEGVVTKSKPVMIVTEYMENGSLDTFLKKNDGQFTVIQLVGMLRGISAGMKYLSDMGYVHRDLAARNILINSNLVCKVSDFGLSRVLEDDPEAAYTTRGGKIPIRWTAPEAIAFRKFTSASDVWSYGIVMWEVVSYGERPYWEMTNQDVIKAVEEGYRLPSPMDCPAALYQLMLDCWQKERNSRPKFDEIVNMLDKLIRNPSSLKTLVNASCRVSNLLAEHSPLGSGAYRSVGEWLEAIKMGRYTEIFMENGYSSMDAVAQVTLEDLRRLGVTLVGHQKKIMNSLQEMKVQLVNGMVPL
Ephrin type-A receptor 4 (Homo sapiens), sequence (P54764 whole entry): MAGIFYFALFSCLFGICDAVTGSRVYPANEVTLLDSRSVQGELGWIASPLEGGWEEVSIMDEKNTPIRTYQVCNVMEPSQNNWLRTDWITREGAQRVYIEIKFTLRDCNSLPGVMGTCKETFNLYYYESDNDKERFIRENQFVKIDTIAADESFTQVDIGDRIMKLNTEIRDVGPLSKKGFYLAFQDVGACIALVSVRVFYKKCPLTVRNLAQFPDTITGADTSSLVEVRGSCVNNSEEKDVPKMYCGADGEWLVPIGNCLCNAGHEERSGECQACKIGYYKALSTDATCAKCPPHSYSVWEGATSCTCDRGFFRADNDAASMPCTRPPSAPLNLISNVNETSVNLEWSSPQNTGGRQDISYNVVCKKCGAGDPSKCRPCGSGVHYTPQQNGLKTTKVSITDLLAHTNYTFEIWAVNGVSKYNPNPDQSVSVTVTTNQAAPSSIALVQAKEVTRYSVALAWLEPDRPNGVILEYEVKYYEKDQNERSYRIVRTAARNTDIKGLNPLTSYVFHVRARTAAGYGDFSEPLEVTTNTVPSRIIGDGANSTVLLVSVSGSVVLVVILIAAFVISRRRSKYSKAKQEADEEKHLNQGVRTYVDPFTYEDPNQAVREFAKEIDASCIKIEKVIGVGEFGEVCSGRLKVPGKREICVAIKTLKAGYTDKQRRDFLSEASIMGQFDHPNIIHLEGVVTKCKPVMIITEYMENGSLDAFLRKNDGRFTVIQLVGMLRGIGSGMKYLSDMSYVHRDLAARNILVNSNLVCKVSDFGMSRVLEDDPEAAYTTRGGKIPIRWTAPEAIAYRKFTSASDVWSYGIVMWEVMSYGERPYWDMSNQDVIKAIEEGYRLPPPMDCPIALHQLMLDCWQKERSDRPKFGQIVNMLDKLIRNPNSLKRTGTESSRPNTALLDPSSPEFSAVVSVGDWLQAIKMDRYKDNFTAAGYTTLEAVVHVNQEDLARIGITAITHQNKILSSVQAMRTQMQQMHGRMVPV

As for `O=C1NC(=O)c2c1c1c3ccccc3[nH]c1c1[nH]c3cc(Br)ccc3c21`, the residual activity worked out at 86% in experiment [1]; 104% in [2]; 92% in experiment [3]; 111% in experiment [4]; 91% in experiment [5]; 99% in experiment [6]. The residual activity in [7] was found to be 93%; in [8], 95%; in [9], 88%; in experiment [10] it was 106%.

In general, residual activity refers to the signal under treatment as a percentage of the control signal.
